This is a sample that favours compounds with a hit; in the whole collection about 6.7% have one here.
T cruzi growth-1: T. cruzi intracellular proliferation inhibitors, primary screen, cell-based, beta-gal Tulahuen parasites, NIH3T3 host, luminescence | T. cruzi beta-gal in NIH3T3, GalScreen luminescence, 90 h | inhibition, % at 8.34 µM | hit rate 5.9% among 77,000;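 active means mean inhibition above about 93%, with at least 55% of replicates each passing it, limit read from the data, passing the limit was not always enough; inconclusive means only one of those two conditions holds; inactive means neither condition holds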
C diff HTS: C. difficile growth inhibitors, primary screen, HTS; Clostridium difficile clinical isolate growth, OD600, 24 h; stronger effect = lower value; hit rate 0.25% among 86,000; AID 1259249, 2017; growth activity, negative = inhibition, % at 16 µg/mL (by protocol);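 active means mean growth activity at or below -80% and every replicate also at or below -80%; inconclusive means mean at or below -80% but some replicate above -80%; inactive means mean growth activity above -80%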;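 further: 0% = DMSO wells and -100% = levofloxacin 16 µg/mL wells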
Pf Dd2 inh: P. falciparum Dd2 growth inhibitors, primary screen, SYBR Green fluorescence, single dose replicates; 72 h; stronger effect = lower value; activity change, % at 10 µM; hit rate 2.3% among 94,000; in the data active means activity change below about -80%; inconclusive means no clear call, values can overlap the other calls
T cruzi growth-2: T. cruzi intracellular proliferation inhibitors, confirmation, cell-based, NIH3T3 host, beta-gal parasite, luminescence, cherry-pick; shares compounds with T cruzi growth-1; T. cruzi beta-gal in NIH3T3, GalScreen luminescence, 90 h; inhibition, % at 8.35 µM; hit rate 72% among 5,600; AID 651739, 2012;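 active means mean replicate inhibition above about 95% and at least 55% of replicates individually reaching it, limit read from the data; inconclusive means only one of the two criteria is met; inactive means neither criterion is met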
T cruzi growth-3: inhibitors of intracellular T. cruzi replication, confirmation, NIH3T3 host cells, beta-gal parasites, cherry-pick, set 2 | shares compounds with T cruzi growth-1 | T. cruzi beta-gal in NIH3T3, GalScreen luminescence, 90 h | inhibition, % at 2.09 µM | hit rate 21% among 5,600 | AID 651740, 2012;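 active means mean inhibition above about 95%, with at least 55% of replicates also reaching it, limit read from the data; inconclusive means meets just one of the two conditions; inactive means meets neither condition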;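 further: plate controls were neutral control median for no effect and positive control median for full effect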
3T3 cytotox: cytotoxicity in mouse NIH/3T3 fibroblasts, confirmation, cytotoxicity control for T. cruzi proliferation inhibitor project, cell-based, cherry-pick, single point; shares compounds with T cruzi growth-1; NIH/3T3 viability, CellTiter-Glo ATP luminescence, 90 h; cytotoxicity (signal decrease), % at 8.35 µM; hit rate 14% among 5,600; AID 651742, 2012;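 active means mean signal decrease across replicates above about 35% based on untreated-well scatter, with enough replicates individually passing, limit read from the data; inconclusive means no rule stated though some were filed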;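 further: 0% = median of neutral control wells and 100% = median of positive control wells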
NIH3T3 tox 2: NIH/3T3 fibroblast cytotoxicity, confirmation, cytotoxicity control, cell-based, cherry-pick, single point, set 2 | shares compounds with T cruzi growth-1 | NIH/3T3 viability, CellTiter-Glo ATP luminescence, 90 h | inhibition, % at 24.9 µM | hit rate 56% among 5,600 | AID 651744, 2012;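 active means mean loss of cell viability signal at or above a set limit, and enough replicates individually reaching it; inconclusive means meets only the mean limit or only the replicate share; inactive means meets neither condition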;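 further: 0% = median of neutral control wells and 100% = median of positive control wells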
An asterisk follows results filed as active.

Results for C[C@H]1CCCCO[C@H](CN(C)S(=O)(=O)c2ccc(Cl)cc2)[C@@H](C)CN([C@@H](C)CO)C(=O)c2cc(NC(=O)CCC(F)(F)F)ccc2O1 ?
T cruzi growth-1: 105*; C diff HTS: -3; Pf Dd2 inh: -73; T cruzi growth-2: 103*; T cruzi growth-3: 70; 3T3 cytotox: 0; NIH3T3 tox 2: 19

What do the screens show for `COc1ccc(NC(=O)Nc2ccc3c(c2)CC(=O)N([C@H](C)CO)C[C@@H](C)[C@@H](CN(C)C(=O)NC(C)C)O3)cc1`?
T cruzi growth-1: 56; C diff HTS: -4; Pf Dd2 inh: -6

Results for C[C@H]1CN([C@@H](C)CO)C(=O)Cc2cc(NC(=O)Cc3cn(C)c4ccccc34)ccc2O[C@H]1CN(C)Cc1ccc(Cl)c(Cl)c1 ?
T cruzi growth-1: 100*; C diff HTS: -4; Pf Dd2 inh: -59; T cruzi growth-2: 107*; T cruzi growth-3: 57; 3T3 cytotox: -7; NIH3T3 tox 2: -3

What do the screens show for `COc1ccccc1NC(=O)N(C)C[C@@H]1Oc2cc(Br)ccc2S(=O)(=O)N([C@H](C)CO)C[C@H]1C`?
C diff HTS: 0; Pf Dd2 inh: -48

Results for CCC(=O)N1CCCCN2[C@@H](CO)[C@@H](c3ccc(C#Cc4ccccc4)cc3)[C@@H]2C1 ?
T cruzi growth-1: 106*; C diff HTS: 8; Pf Dd2 inh: -8; T cruzi growth-2: 104*; T cruzi growth-3: 82; 3T3 cytotox: 24; NIH3T3 tox 2: 104*

How did CO[C@@H]1CN(C)C(=O)c2ccc(NS(C)(=O)=O)cc2OC[C@H](C)N(Cc2cncnc2)C[C@H]1C do in these assays?
T cruzi growth-1: -22; Pf Dd2 inh: -1

Results for C[C@@H]1CN([C@H](C)CO)C(=O)c2cc(-c3ccc(F)cc3)cnc2O[C@@H]1CN(C)Cc1cncnc1 ?
T cruzi growth-1: -32; C diff HTS: -1; Pf Dd2 inh: 2

What do the screens show for `N#C[C@@H]1[C@H](c2ccc(C#CC3CCCC3)cc2)[C@H](CO)N1C(=O)Nc1ccc(F)cc1`?
T cruzi growth-1: 88; C diff HTS: -4; Pf Dd2 inh: -67

Results for C[C@@H]1CCCCO[C@@H](CN(C)S(=O)(=O)c2ccc(F)cc2)[C@H](C)CN([C@@H](C)CO)C(=O)c2cc(NS(=O)(=O)c3cccs3)ccc2O1 ?
T cruzi growth-1: 61; C diff HTS: 13; Pf Dd2 inh: -20

What do the screens show for `C[C@H]1CN([C@@H](C)CO)S(=O)(=O)c2ccc(C#Cc3ccc(F)cc3)cc2O[C@@H]1CN(C)S(=O)(=O)c1ccc(F)cc1`?
T cruzi growth-1: inconclusive; C diff HTS: -2; Pf Dd2 inh: -50; T cruzi growth-2: 95*; T cruzi growth-3: 113*; 3T3 cytotox: 33; NIH3T3 tox 2: 68*

How did C[C@H](CO)N1C[C@H](C)[C@H](CN(C)Cc2ccc3c(c2)OCO3)Oc2cc(C#CCN(C)C)ccc2S1(=O)=O do in these assays?
T cruzi growth-1: 76; C diff HTS: 8; Pf Dd2 inh: inconclusive

How did CC=Cc1ccc2n(c1=O)C[C@H]1[C@H](CO)[C@@H](C(=O)N(C)C)[C@@H]2N1CCc1ccccc1 (mixture of isomers) do in these assays?
T cruzi growth-1: 36; C diff HTS: -3

How did C[C@H](CO)N1C[C@H](C)[C@H](CN(C)C(=O)Nc2ccc(F)cc2)Oc2c(NC(=O)Nc3ccccc3)cccc2C1=O do in these assays?
T cruzi growth-1: 24; C diff HTS: 12; Pf Dd2 inh: 1

Screening data (PubChem)
